PubChem BioAssay (NCI)
The panel holds about 83,000 compounds, 20% with a hit somewhere; the sample as a whole holds those more often.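 How to read the values: 0–100, growth inhibition (40 = 60% inhibited); 0, no net growth; -100 to 0, cell death (-40 = 40% of starting cells died; -100 = all dead).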 A number with no mark means an inactive call. The source made the active and inactive calls. Rule for the calls: active = growth percent below 10; inactive = the rest.

Legend:
Test in all cases: NCI-60 one-dose screen, 48 h (100 = growth as untreated, 0 = no growth, -100 = all killed)
Conditions in all cases: 10 µM unless noted
NCI-H23 lung = test system: NCI-H23 lung
NCI-H226 lung = test system: NCI-H226 lung
NCI-H322M lung = test system: NCI-H322M lung
HOP-62 NSCLC = test system: HOP-62 NSCLC
NCI-H460 lung = test system: NCI-H460 lung
HOP-92 NSCLC = test system: HOP-92 NSCLC
NCI-H522 lung = test system: NCI-H522 lung
A549/ATCC NSCLC = test system: A549/ATCC NSCLC
786-0 renal = test system: 786-0 renal
COLO 205 colon = test system: COLO 205 colon

Compound | growth (NCI-H23 lung) | growth (NCI-H226 lung) | growth (NCI-H322M lung) | growth (HOP-62 NSCLC) | growth (NCI-H460 lung) | growth (HOP-92 NSCLC) | growth (NCI-H522 lung) | growth (A549/ATCC NSCLC) | growth (786-0 renal) | growth (COLO 205 colon)
NS(=O)(=O)c1cn(-c2ncnc3nc[nH]c23)ccc1=O | 94.2% | 78% | 94.5% | 94.9% | 112% | 82.7% | 51.2% | 36% | 96.9% | 100%
CN(C)CCn1cc(-c2ccc3c(Nc4ccc(CC(=O)Nc5cccc(F)c5)cc4)ncnc3c2)cn1 | -57.2% [30 µM] (active) | -36.7% [30 µM] (active) | -94.5% [30 µM] (active) | -23.2% [30 µM] (active) | -74.1% [30 µM] (active) | -28.8% [30 µM] (active) | -30.5% [30 µM] (active) | -41.4% [30 µM] (active) | -50.8% [30 µM] (active) | -61.8% [30 µM] (active)
O=C(O)c1ccc(CO)o1 | 110% | 106% | 105% | 113% | 101% | 91.5% | 86.4% | 93.6% | 77.8% | 115%
C=C1C(=O)O[C@H]2[C@H]1CC/C(COC(=O)/C=C\C(=O)NCc1ccc(Cn3c(=O)sn(-c4ccc(Cl)cc4)c3=O)cc1)=C\CC[C@@]1(C)O[C@@H]21 | -63.6% (active) | -58.9% (active) | -18.5% (active) | -34.7% (active) | -73.2% (active) | -66.7% (active) | -55.9% (active) | -43.7% (active) | -82.5% (active) | -45% (active)
O=c1oc2ccc(Cl)cc2cc1-c1cs/c(=N/N=C\c2ccc(Cl)cc2)n1/N=C/c1ccc(Cl)cc1 | 99.7% | 102% | 97.9% | 109% | 105% | 98% | 75.2% | 89.3% | 97.9% | 109%
O=C(Nc1ccc(N2CCCCC2)c(Cl)c1)c1ccc(Br)o1 | 81.3% | 82.1% | 115% | 109% | 69.4% | 105% | 87.2% | 82.5% | 97.6% | 103%
Cc1nc(Nc2ccc(N)cc2)c2ccccc2n1 | 86.8% | 97.6% | 117% | 104% | 102% | 109% | 80.8% | 103% | 107% | 92.2%
O=C1/C(=C/c2ccc([N+](=O)[O-])cc2)COc2ccc(O)c(O)c21 | 11.1% | 50.9% | 42.7% | 4.16% (active) | -17.2% (active) | -4.37% (active) | -52.7% (active) | 34.5% | -60.5% (active) | 16.3%
C=C1C(=O)O[C@H]2[C@H]1CC/C(COC(=O)/C=C\C(=O)NCc1ccc(Cn3c(=O)sn(CCCC)c3=O)cc1)=C\CC[C@@]1(C)O[C@@H]21 | -61.4% (active) | -70.4% (active) | 35.4% | -35.7% (active) | -54.3% (active) | -67.7% (active) | -44.5% (active) | 0.708% (active) | -76.8% (active) | -51.2% (active)
C[C@@H]1CC[C@@H]2[C@@H]1[C@H](OC(=O)/C=C/c1ccccc1)[C@]1(C3CCCCC3)C[C@@H](NC(=O)CO)[C@@]2(C)O1 | 95.8% | 102% | 92.9% | 112% | 94.5% | 94.4% | 71.9% | 101% | 96.4% | 109%
COc1ccc(-n2nnc(C(=O)NCCc3c[nH]c4ccc(F)cc34)c2C)cc1 | 98.5% | 97.9% | 101% | 86.5% | 100% | 87.6% | 76.1% | 82% | 99.6% | 111%
COc1cc2oc(-c3cccc(C(=O)Nc4ccc(C#N)cc4)c3)cc(=O)c2c(O)c1OC | 38.2% | 21.2% | 72.7% | -31.8% (active) | 18.9% | 79.2% | 61.2% | 37.4% | 70.4% | 39.9%
CCCCCCNC(=O)c1cc(NCc2cc(O)ccc2O)ccc1O | 87.5% | 92.3% | 89.2% | 70.9% | 94.5% | 24% | -62.3% (active) | 70.5% | 45.9% | 96.9%
